Compounds without any hit were thinned out: in the full panel of roughly 83,000, 20% have a hit.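 96-well plates, one dose, 48 hours. Percent growth reported; active if below 10.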 The source made the active and inactive calls.
system: OVCAR-8 ovarian; test: NCI-60 one-dose screen, 48 h (100 = growth as untreated, 0 = no growth, -100 = all killed); conditions: 10 µM unless noted

SMILES	growth
Cc1cc(C)n(CC(=O)Nc2ccc(-c3nc4ccccc4s3)cc2)n1	99.7% (inactive)
CNS(=O)(=O)Nc1nccc(Cc2c(C)c3ccc(Oc4ncccn4)cc3oc2=O)c1F	63.2% (inactive)
C[C@@H](Oc1cc(-n2cnc3ccc(CN4CCN(C)CC4)cc32)sc1C(N)=O)c1ccccc1C(F)(F)F	5.18% (active)
COc1ccc(Cl)c(Nc2nc3ccccc3nc2NS(=O)(=O)c2cccc(NC(=O)C(C)(C)N)c2)c1	53.3% (inactive)
COc1ccc(-c2ccc3c(N4CCOC[C@@H]4C)nc(N4CCOC[C@@H]4C)nc3n2)cc1CO	-3.37% (active)
O=C(Nc1cccc(Cl)c1)Nc1ncc(CCNc2ncnc3ccsc23)s1	1.53% (active)
C#Cc1cccc(Nc2ncnc3cc(OCCOC)c(OCCOC)cc23)c1	40.4% (inactive)
O=C(Nc1ccc(Nc2ncnc3sc4c(c23)CCOC4)cc1)Nc1ccc(Cl)c(C(F)(F)F)c1	109% (inactive)
CCCCN1C(=O)c2cccc3c(-c4ccc5c(c4)ncn5C4CCCCC4)ccc(c23)C1=O	89.9% (inactive)
COc1cc(Nc2c(C#N)cnc3cc(OCCCN4CCN(C)CC4)c(OC)cc23)c(Cl)cc1Cl	42.9% (inactive)
COc1ncc(-c2ccc3nccc(-c4ccnnc4)c3c2)cc1NS(=O)(=O)c1ccc(F)cc1F	-17% (active)
C/C(=C(/c1ccc(Cl)cc1)c1ccc(OCCN2CCCC2)cc1)c1ccccc1	88.1% (inactive)
COc1cc(OC)c(/C=C/S(=O)(=O)Cc2ccc(OC)c(NCC(=O)O)c2)c(OC)c1	15.4% (inactive)
Nc1ncnc2c1ccn2-c1cccc(NC(=O)c2ccc(N3CCOCC3)c(C(F)(F)F)c2)c1	24.8% (inactive)
C/C=C/C=N/NC(=S)Nc1ccccc1	96.5% (inactive)
C=CC(=O)Nc1cc(Nc2nccc(-c3cn(C)c4ccccc34)n2)c(OC)cc1N(C)CCN(C)C	-25.4% (active)
C[C@@H](NC(=O)c1ncnc(N)c1Cl)c1ncc(C(=O)Nc2cc(C(F)(F)F)c(Cl)cn2)s1	64.5% (inactive)
COc1cc2c(Oc3ccc4[nH]c(C)cc4c3F)ncnc2cc1OCCCN1CCCC1	97.1% (inactive)
NC[C@@](O)(c1ccc(Cl)cc1)c1ccc(-c2cn[nH]c2)cc1	29.1% (inactive)
Cc1cc(O)cc(-c2c(-c3ccnc(-c4cccnc4)c3)cnn2C)c1	73.5% (inactive)

SMILES	growth
CS(=O)(=O)N1CCN(Cc2cc3nc(-c4cccc5[nH]ncc45)nc(N4CCOCC4)c3s2)CC1	27% (inactive)
CN[C@@H]1C[C@H]2O[C@@](C)([C@@H]1OC)n1c3ccccc3c3c4c(c5c6ccccc6n2c5c31)C(=O)N[C@H]4O	-36.7% (active)
O=c1[nH]ccc2c(S(=O)(=O)N3CCCNCC3)cccc12	90.4% (inactive)
CCN(CCCOc1ccc2c(Nc3cc(CC(=O)Nc4cccc(F)c4)[nH]n3)ncnc2c1)CCOP(=O)(O)O	70.2% (inactive)
Cn1cc(-c2cnn3c(N)c(Br)c([C@@H]4CCCNC4)nc23)cn1	50.8% (inactive)
C[C@@H](Nc1cc(F)cc(F)c1)c1cc(C(=O)N(C)C)cc2c(=O)cc(N3CCOCC3)oc12	57.9% (inactive)
COc1ccc2c(CCCc3ccc(Cl)cc3Cl)c3[n+](cc2c1OC)CCc1cc2c(cc1-3)OCO2	0.597% (active)
Cn1c(=O)c(F)c(Nc2ccc(I)cc2F)c2c(=O)n(C[C@@H](O)CO)cnc21	43.9% (inactive)
CC(C)(C)c1cnc(CSc2cnc(NC(=O)C3CCNCC3)s2)o1	5.71% (active)
NC1(C(=O)N[C@@H](CCO)c2ccc(Cl)cc2)CCN(c2ncnc3[nH]ccc23)CC1	76.4% (inactive)
COC(=O)c1ccc2c(C(=Nc3ccc(N(C)C(=O)CN4CCN(C)CC4)cc3)c3ccccc3)c(O)[nH]c2c1	53.2% (inactive)
CS(=O)(=O)CCNCc1ccc(-c2ccc3ncnc(Nc4ccc(OCc5cccc(F)c5)c(Cl)c4)c3c2)o1	-26.5% (active)
C1=C\COCc2cc(ccc2OCCN2CCCC2)Nc2nccc(n2)-c2cccc(c2)COC/1	6.66% (active)
O=C(Nc1cn[nH]c1-c1nc2ccc(CN3CCOCC3)cc2[nH]1)NC1CC1	28.7% (inactive)
Cc1cc2c(-c3nc4ccccn4c3N)c(O)c(O)cc2c(O)c1-c1c(C)cc2c(-c3nc4ccccn4c3N)c(O)c(O)cc2c1O	19.9% (inactive)
Cc1csc(-c2nnc(Nc3ccc(Oc4ncccc4-c4ccnc(N)n4)cc3)c3ccccc23)c1	31% (inactive)
CC(C)CC(=O)Nc1n[nH]c2c1CN(C(=O)C1CCN(C)CC1)C2(C)C	15.4% (inactive)
Cc1ccccc1N1C(c2ccccc2)=NNC12C=CC(=O)C=C2Cl (centres undefined)	96.7% (inactive)
C=CCn1c(=O)c2cnc(Nc3ccc(N4CCN(C)CC4)cc3)nc2n1-c1cccc(C(C)(C)O)n1	8.75% (active)
